In the library only some 13% were active in any assay of this set; here they are far more common.
HCMV antiviral: qHTS Assay for inhibitors of the human cytomegalovirus (HCMV); HFF cells, HCMV-luciferase reporter, 72 h; hits give low values; activity change, negative = inhibition, % at 57.5 µM; 4.5% of 410,000 active; AID 1259415, 2018; in the data active = activity change below about -60%; inconclusive = no clear call, values can overlap the other calls; inactive = above about -39%
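Cell-based, HFFs, 1000 cells/well, 16 h 37C; cpds in DMSO + HCMV-luc, MOI 1 PFU/cell; 72 h 37C; OneGlo luminescence after 5 min RT; norm. to buffer vs Salinomycin 10uM.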
Pf growth 48h: Primary qHTS for delayed death inhibitors of the malarial parasite plastid, 48 hour incubation. 5.9% of 310,000 active. P. falciparum luciferase growth in erythrocytes, 48 h. Potency, µM (titrated, usually from 28.7 µM), most hits filed as inhibitors
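First compound was added to culture medium, then infected red cells at 0.1% parasitemia and 2% hematocrit (final). After incubation at 37 C under 5% CO2, luciferase detection reagent was dispensed and light output recorded.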
Pf growth 96h: Primary qHTS for delayed death inhibitors of the malarial parasite plastid, 96 hour incubation. P. falciparum luciferase reporter growth, 96 h. Potency, µM (titrated, usually from 28.7 µM), most hits filed as inhibitors. 6.9% of 320,000 active
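Cell-based qHTS: luciferase-tagged P. falciparum in erythrocytes (2% hematocrit, 0.05% parasitemia final) incubated with compounds for 96 hours, 37 C, 5% CO2; luciferase detection reagent then added and luminescence measured.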
HCV inhibitor: qHTS Assay for Inhibitors of Hepatitis C Virus (HCV); Huh7.5.1 HCVcc-Cre infection, luciferase reporter, 44 h; Potency, µM (top dose mostly 41.8 µM), hits mostly inhibitors; 3.4% of 340,000 active; AID 651820, 2012
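Whole-lifecycle infectious HCVcc-Cre system; cells 1,000/well, compound then virus (~0.5 moi) added 4 h after plating, 44 h culture. Luciferase read 15 sec following 15 min substrate incubation, room temp.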
Hits are given with their value; - = inactive; ? = inconclusive; . = no result shown; [ ] = another dose, or the depositor's remark. Unless noted, calls follow the shape of the dose curve; as a rule, active = well fitted inhibition curve with a large enough effect; inconclusive = small, poorly fitted or top-dose-only effect, or another doubt; inactive = no such curve, though single readings can be large or run the other way.

SMILES	HCMV antiviral	Pf growth 48h	Pf growth 96h	HCV inhibitor
Cc1noc(C)c1C(=O)Nc1nc(C23CC4CC(CC(C4)C2)C3)cs1	-	12µM	-	?
O=C(Nc1ccc2c(c1)OCCO2)C1CCN(C(=O)c2ccc(Br)cc2)CC1	-	-	2.62µM	-
O=C(c1ccc2c(c1)OCCO2)C1CCN(C(=O)c2ccc(F)c(F)c2)CC1	-67.5	?	-	?
c1ccc(CCNCc2cccnc2)cc1	?	-	-	-
COc1ccc(NC(=O)c2oc3ccc(S(=O)(=O)N(C)C4CCCCC4)cc3c2C)cc1	-72.3	.	.	.
CC(C)(C)CN1C(N)=NC[C@H]1Cc1ccc(O)cc1	-	?	4.65µM	-
Cc1cccc(S(=O)(=O)c2cn(Cc3ccccc3)c3cc(N4CCC(C)CC4)c(F)cc3c2=O)c1	-	.	.	.
Cc1ccc(-n2ncc3c(N4CCCCC4)ncnc32)cc1	-100.5	.	.	.
CC(=O)c1nccs1	.	-	-	-
Clc1cccc(Cl)c1C1N2CCCN12 (stereo unspecified)	-63	-	.	-
Cc1ccc2c(c1)c1c3n2CCN(CC(O)CNC(C)C)C3CCC1 (stereo unspecified)	-	?	13µM	?
CCN(CCCNC(=O)c1c(C)cc(=O)oc1C)c1ccccc1	-	?	-	?
O=C(NCc1ccco1)c1ccc([N+](=O)[O-])o1	-66	?	?	-
Cc1ccc(NC(=O)C2CCN(C(=O)c3cnn(-c4ccccc4)c3-n3cccc3)CC2)cc1Cl	-	.	.	.
CC1=C(C(=O)OC2CCCC2)C(c2coc3ccc(C)cc3c2=O)C2=C(CCCC2=O)N1 (stereo unspecified)	-	?	-	-
Cn1c2ccccc2c(=O)c2ccc(C#CC3(N)CCCCC3)cc21	-	-	?	11µM
CCOC(=O)N1CCN(C(=O)CSc2ccc3nnc(-c4cccnc4)n3n2)CC1	-	-	-	-
O=C(N/N=C/c1c[nH]c2ccccc12)c1cc(-c2ccc3ccccc3c2)n[nH]1	-	-	-	10µM
CCCn1cc(CCC(=O)Nc2ccc(Oc3cccnc3)cc2)c2ccccc21	-	.	.	.
Cc1cc2n(n1)CCC(=O)N2Cc1ccc(C(=O)Nc2ccc(F)cc2F)cc1	-	.	.	.
O=C(c1cnccn1)N(CCO)C(c1ccc(-c2ccccc2)cc1)c1nc2ccccc2[nH]1 (stereo unspecified)	-	.	.	.
COC(=O)N/N=C/c1cn(Cc2ccc(F)cc2)c2ccccc12	-	?	-	-
CCCCN1C(=O)CN(C2CCCCCC2)C(=O)C1c1ccc(OC(C)C)c(OC)c1 (stereo unspecified)	-	.	.	.
O=C(Nc1ccc(Cl)cc1)OC[C@@H]1CSCCS(=O)(=O)N1	-	.	.	.
COc1ccc(CNCCCSc2nnnn2C)c(OC)c1	-	.	.	.
SMILES	HCMV antiviral	Pf growth 48h	Pf growth 96h	HCV inhibitor
Cc1ccc(S(=O)(=O)N2CCCCC2c2cccnc2)c(C)c1C (stereo unspecified)	-	?	0.33µM	-
Cc1cc(C)cc(-n2c(C)cc(C(=O)C(=O)Nc3nnc(C)s3)c2C)c1	-	.	.	.
CCCCC(=O)NC(=S)Nc1ccccc1N1CCCCC1	-	?	?	-
Cc1ccc2cc(C)c3nnc(SCC(=O)N4CCCc5ccccc54)n3c2c1C	.	9.3µM	5.2µM	-
O=C(CN1CCN(Cc2ccc(Cl)cc2)C1=O)NCCCN1CCN(c2ccc(F)cc2)CC1	-75.4	.	?	10µM
O=c1c2ccccc2nc(/C=C/c2ccc(Cl)cc2)n1CCO	?	-	?	?
CCCCNC(=O)c1ccc2nc(CC)c(N(C)Cc3cccs3)n2c1	-	.	.	.
Cc1ccc(N(CC(=O)Nc2ccc(Br)c(C)c2)S(=O)(=O)c2cccs2)cc1	-	.	.	.
